In PubChem BioAssay AID624117 (National Center for Advancing Translational Sciences (NCATS), 2012):
Results filed as inconclusive are left out. Activity calls are given as the source filed them. The call rests on the fitted dose curve; in most records, active means well fitted curve in the direction sought with a large enough effect; inconclusive means small, poorly fitted or top-dose-only effect, or another doubt; inactive means no such curve, though single readings can be large or run the other way.

assay: qHTS Assay for Rab9 Promoter Activators: Hit Validation Using Renilla Luciferase Read-Out; settings: Huh7 NPC1 promoter Renilla luciferase reporter, 24 h; series mostly up to 76.9 µM; activation (negative = inhibition): at the top concentration; on activation (negative = inhibition): % of control where 0% means no effect
Description: Niemann Pick Type C (NPC) is a rare neurodegenerative lipidosis that is characterized by lipid storage in the endosomal/lysosomal system. Treatment modalities for this devastating disease are currently non-existent due to the severe obstacles associated with accessing the central nervous system with proteins or genes. The majority of mutations causing NPC disease are missense mutations that are distributed throughout the length of the NPC1 protein, with the most prevalent being the I1061T allele. Although NPC1 mutant proteins may be functional, they are typically trapped in the ER due to misfolding. […] We have developed and optimized a cell based renilla luciferase reporter assay in 1536 well format for the identification of up-regulators of the mutant NPC1 promoter. This assay presents data on the validation of hits from the primary screen, which used a firefly luciferase read-out. NIH Chemical Genomics Center [NCGC] NIH Molecular Libraries Probe Production centers Network [MLPCN] MLPCN Grant: MH089375 Assay Submitter (PI): Yiannis A. Ioannou
Huh7 cells stably expressing NPC promoter-luciferase will be seeded at 1,500 cells/well in 5 uL in 1,536-well white opaque plates with 23 nL/well of compound in DMSO solution. The assay plates will be incubated at 37 deg C for 24 hours, after which 3 uL/well BriteLite plus luciferase detection reagent mixture (Perkin Elmer) will be added. Luminescence signal will be measured in a ViewLux plate reader (Perkin Elmer) after a 10 minute incubation at the room temperature.
Potency means the concentration at half of the fitted maximal effect.

Activation (negative = inhibition), inactive:
CC(=O)NC(CCCN1C(=O)c2ccccc2C1=O)c1nnn(C)n1 (stereo not given) 2.21%
NNC(=O)c1cccc(S(=O)(=O)Nc2cc(Cl)ccc2Cl)c1 12.1%
O=C(COc1ccccc1F)Nc1ccc(-c2nc3ccccc3s2)cc1 -14.2%
C=CCn1c(C)nnc1SCC(=O)Nc1nccs1 -1.57%
CCN(C(=O)COC(=O)c1ccc(C=O)cc1)c1c(N)n(Cc2ccccc2)c(=O)[nH]c1=O 4.76%
O=C(CCCN1C(=O)C(c2ccccc2)Oc2cccnc21)Nc1ccccc1Cl (stereo not given) 3.99%
CNC(=O)Cn1nc(C)c2ccccc2c1=O -4.32%
CCOC(=O)CSc1nc2cc3c(cc2cc1C#N)OCO3 2.66%
O=C(CCCOc1ccc(Cl)cc1)N1CCCCC1 -3.94%
O=C(NC(=S)Nc1ccc(CN2CCCCC2)cc1)c1cc2ccccc2o1 9.7%
CCOc1ccc(CNC(=O)C2CCCN(S(C)(=O)=O)C2)cc1OC (stereo not given) -4.35%
O=C(O)CSc1nnc(-c2ccncc2)n1CCc1ccccc1 -6.59%
O=C(CCN1C(=O)c2ccccc2C1=O)Nc1ccc(-c2nc3ccccc3s2)cc1 -11.4%
Cc1ccc(S(=O)(=O)/N=C2\C=C(Nc3cccc(C(=O)O)c3)C(=O)c3ccccc32)cc1 -90.7%
CC1CCCN(S(=O)(=O)c2ccc(C(=O)Nc3nnc(-c4ccncc4)o3)cc2)C1 (stereo not given) -97.9%
CCC(=O)Nc1cc(-c2cc3ccccc3oc2=O)ccc1OC 3.28%
Cc1c(C(O)CN2CCN(Cc3ccc4c(c3)OCO4)CC2)c2ccccc2n1C (stereo not given) 11.6%
O=C(NCCc1c[nH]c2ccccc12)C(=O)NCC(c1ccco1)N1CCN(c2ccccc2F)CC1 (stereo not given) -40.5%
CCCNC(=O)C1CCN(S(=O)(=O)c2ccc3[nH]c(=O)ccc3c2)CC1 -9.86%
COc1ccc(NC(=S)NNC(=O)c2cccs2)cc1 10.2%
CC(=O)Nc1nnc(SCC(=O)NCCOc2ccccc2)s1 -12.5%
COC(=O)c1cn(NC(=O)C2CCCCC2)c(=O)c2ccccc12 -1.87%
COc1ccc(NC(=O)CN(C)C(=O)c2ccc(=O)[nH]c2)cc1 3.53%
Cc1ccc(C#N)c(SCC(=O)Nc2nccs2)n1 -0.351%
Cc1ccccc1NC(=O)Cc1nc(COC(=O)CC(C)c2ccccc2)cs1 (stereo not given) 2.23%
C=CCOC(=O)N1CCN(c2cccc(C(F)(F)F)c2)CC1 -2.4%
COC(=O)c1ccc(NC(=O)c2ccc3nc(C)sc3c2)cc1 7.49%
CCCOC(=O)Cn1cnc2scc(-c3ccc(OC)cc3)c2c1=O -4.52%
CC(C)(C)C(=O)N/C(N)=N/c1nc2ccccc2o1 -72.9%
COC(=O)Nc1nc2ccc(Br)cc2s1 -6.1%
Cc1ccc(C(=O)c2cncc(Br)c2)cc1 7.59%
CC(=O)c1cccc(NC(=O)N2CCOCC2)c1 -0.773%
O=C(NC1CCCC1)C(c1ccc(F)cc1)N(C(=O)c1csnn1)c1ccccc1 (stereo not given) -3.01%
Cc1ccc(C(=O)Nc2ccc(N3CCN(C)CC3)nc2)cc1 -2.51%
Cc1ccc(C)c(Nc2cc(C)nc3ncnn23)c1 -3.45%
O=C(NNC(=O)C1COc2ccccc2O1)c1ccccc1O (stereo not given) -1.57%
CCOC(=O)c1cc2sccc2n1CC(=O)N1CCCc2ccccc21 -5.06%
COc1ccc(C)cc1N(C(=O)CNC(=O)c1ccco1)C(C(=O)NC1CCCC1)c1cccnc1 (stereo not given) 21.9%

Potency, active:
Nc1ccc(C(=O)Nc2ccccc2N)cc1 8.23 µM
Cc1ccc(S(=O)(=O)/N=C(/Nc2ccccn2)c2ccc(Cl)cc2)cc1 20.7 µM
